From PubChem BioAssay
Nrf2 block – blocks Nrf2 signaling | A549 ARE-Fluc reporter, luciferase luminescence, 18-24 h | Potency, µM (highest dose often 46 µM), for the others: at the highest dose activity change, negative = inhibition, actives largely listed as inhibitors | 360,000 compounds, 2.1% hits; note: % is set by controls: 0 for no effect and ±100 for the full control effect; nearly all actives have a fitted effect of over 60% in size
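Nrf2 function is reported as luminescence of an ARE-controlled luciferase in A549 cells. Compounds were tested at several concentrations, and a CellTiter-Fluor read on the same wells flagged cytotoxicity.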
ELG1 DNA repair – blocks ELG1-dependent DNA repair in HEK293T cells; HEK293T ELG1-luciferase reporter, luminescence, 16 h; DNA damage induced by 5-fluorouridine; AID 504467; Potency, µM (top dose mostly 46.1 µM), for inactives: top-dose activity change, negative = inhibition, most hits filed as inhibitors; 330,000 compounds, 2.3% hits; note: % is set by controls: 0 for no effect and ±100 for the full control effect; nearly all actives have a fitted effect of over 55% in size
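Step one: seed 2,000 cells per well. Step two: pin-transfer compound or DMSO alongside 5-fluorouridine. Step three: incubate 16 hr, 37 °C, 5% CO2. Step four: add ONE-Glo, wait 30 min, read luminescence.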
A549 viability – A549 cytotoxicity, counter-screen for Nrf2 inhibitors. AID 504648. A549 ARE-Fluc cells, CellTiter-Fluor viability, 18-24 h. Potency, µM (titrated, usually from 46 µM), without a hit: top-dose activity change, negative = cytotoxicity, actives largely listed as inhibitors. 390,000 compounds, 0.16% hits; note: % is set by controls: 0 for no effect and ±100 for the full control effect
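Cytotoxicity counterscreen: CellTiter-Fluor fluorescence was measured in A549 ARE_Fluc cells after 18-24 h of compound exposure in a concentration series. The subsequent BugLite luminescent read reports ARE-luciferase activity.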
Nrf2 ARE act – activates Nrf2 signaling; Potency, µM (doses to about 46.1 µM), inactives show at the top dose activation, hits mostly activators; 410,000 compounds, 0.31% hits; AID 624171; AREc32 ARE-luciferase reporter (MCF7-derived line), luminescence, 24 h; note: % of control where 0% means no effect; nearly all actives have a fitted effect of over 65% in size
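Quantitative high-throughput format: AREc32 reporter cells, 1000 per well, received compound by pin transfer and were incubated 24 hr at 37 deg C, 5% CO2, before Steady-Glo luminescence detection.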
An asterisk follows results filed as active; u = inconclusive; x = no result shown; [ ] = remark or other dose. In the library only some 3.7% were active in any assay of this set; here they are far more common. Calls come from the whole dose curve; as a rule, active = well fitted curve in the direction sought with a large enough effect; inconclusive = small, poorly fitted or top-dose-only effect, or another doubt; inactive = no such curve, though single readings can be large; an effect the other way counts as inactive or inconclusive. Potency is the fitted concentration of half-maximal effect.

SMILES	Nrf2 block	ELG1 DNA repair	A549 viability	Nrf2 ARE act
Cn1nnnc1Sc1ncnc2scc(-c3ccc4ccccc4c3)c12	5.3%	x	u	x
CCOC(=O)c1c(NC(=O)C2C3C=CC(C3)C2C(=O)O)sc2c1CC(C)(C)OC2 (stereo not given)	-11.5%	6.0%	-12.4%	-0.2%
FC(F)(F)c1nnc(Nc2ccc(Cl)cc2)s1	-9.9%	10.3µM*	-0.9%	0.2%
CCOC(=O)c1ccc(NC(=O)c2nc[nH]c2C(=O)N[C@H](C)c2ccccc2)cc1	16.4µM*	u	u	-4.3%
COc1ccccc1/C=C1\SC(N2CCC(C)CC2)=NC1=O	15.3%	0.4%	-0.9%	6.0%
CC(=O)c1c(C)[nH]c(C(=O)CN2CCN(S(=O)(=O)c3ccccc3[N+](=O)[O-])CC2)c1C	20.6µM*	u	-8.1%	3.2%
Cc1ccc(S(=O)(=O)N(C)c2ccc(OCC(=O)Nc3nc4ccccc4s3)cc2)cc1	20.6µM*	u	-0.9%	5.6%
O=C1c2ccccc2C(=O)c2cc(N3CCCCC3)ccc21	u	x	-16.3%	6.2%
O=C(N/C(=C\c1ccccc1)C(=O)N1CCOCC1)c1cccc(Br)c1	-17.3%	u	-0.6%	-0.3%
CN(CC(=O)Nc1ccccc1Br)C(=O)CN1CCN(Cc2cccc(Cl)c2)CC1	u	18.3µM*	-11.6%	-0.2%
COc1ccc(C2CCCN2C(=O)Nc2ccc(C)c(C)c2)cc1OC (stereo not given)	u	u	-5.1%	-0.2%
OCc1nc2c(ccc3ccccc32)[nH]1	17.1%	u	-0.6%	0.3%
Cn1c(=O)c2c(nc(N/N=C/c3ccc(OC(=O)c4ccco4)cc3)n2Cc2ccc(F)cc2)n(C)c1=O	u	16.4µM*	-6.1%	1.6%
O=C(CSc1cccc[n+]1[O-])Nc1cc([N+](=O)[O-])ccc1Cl	2.4%	3.6%	4.4%	10µM*
CCOC(=O)c1c(-c2ccccc2)csc1NC(=O)CCN1CCOCC1	3.7%	23.1µM*	11.5%	2.5%[9.22 µM]
Cc1ccc2cc(CN(Cc3ccco3)C(=O)NC3CCCCC3)c(=O)[nH]c2c1C	u	7.31µM*	-11.5%	4.6%
Cc1c(OCC(=O)N2CCC(C(=O)NCCCC(=O)O)CC2)ccc2c1oc(=O)c1ccccc12	u	u	-1.9%	-0.3%
COc1cnc(-c2ccccn2)nc1Sc1cccc(Cl)c1	-19.2%	u	2.1%	-0.5%
CCC(=O)Nc1nc(-c2ccc3c(c2)OCCO3)cs1	u	u	15.8%	-0.1%
Cc1ccc(S(=O)(=O)N2CCCCC2)cc1NC(=O)c1cncc(Br)c1	0.6%	5.8µM*	1.4%	-0.4%
COc1ccc(/C=C/C(=O)Nc2c(C)nn(C)c2C)cc1COc1ccc(Cl)cc1Br	u	u	-19.5%	-0.6%
CCOC(=O)c1cnc2c(C)cc(C)cc2c1NCCc1ccc(OC)c(OC)c1	2.8%	x	5.8%	0.6%
Nc1ccc(-c2nc3ccccc3[nH]2)cc1	u	u	0.7%	-0.5%
O=C(COc1cccc(NC(=O)c2ccccc2)c1)c1ccccc1	20.6µM*	3.9%	-14.7%	0.1%
Cc1ccc(S(=O)(=O)N2CCN(C(=O)c3ccc(COc4ccccc4)o3)CC2)cc1	23.1µM*	u	-3.6%	-0.3%
SMILES	Nrf2 block	ELG1 DNA repair	A549 viability	Nrf2 ARE act
O=C(CSc1nc(-c2ccco2)nc2cc(=O)[nH]n12)Nc1ccccc1Cl	0.0%	x	17.6%	14.1µM*
CCc1nn2c(=O)cc(N3C(C)CNCC3C)nc2s1 (stereo not given)	12.1%	x	-0.6%	x
CC(=O)Nc1ccc(C(=O)OCC(=O)N(c2ccccc2)C2CCS(=O)(=O)C2)cc1 (stereo not given)	u	7.9%	6.9%	0.0%
CC(C)(C)NC(=O)CSc1nc2ccc(Nc3nc(N4CCOCC4)nc(N4CCOCC4)n3)cc2s1	u	3.26µM*	0.2%	-1.2%
Cc1cc(=O)n(Cc2ccccc2)c(O)c1C#N	-8.6%	15.5%	4.3%	-0.4%
CN(C)S(=O)(=O)c1cc(NC(=O)c2ccc(-n3ccnc3)c([N+](=O)[O-])c2)ccc1Cl	18.4µM*	u	-6.2%	2.8%
CN(C)S(=O)(=O)c1cccc(NC(=O)c2ccc3nccnc3c2)c1	5.8µM*	u	u	3.2%
Cc1ccccc1-c1ncnn1-c1sc2c(c1C#N)CCCCC2	u	x	-1.7%	5.6%
